Pf growth 96h: Primary qHTS for delayed death inhibitors of the malarial parasite plastid, 96 hour incubation | P. falciparum luciferase reporter growth, 96 h | Potency, µM (top dose mostly 28.7 µM), for inactives: at the top dose activity change, negative = inhibition, actives largely listed as inhibitors | hit rate 6.9% among 320,000; further: potency means the concentration at half of the fitted maximal effect; on the % scale 0 is the no-effect control and ±100 the full control effect
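96 h incubation, 37 C, 5% CO2, of luciferase-reporter P. falciparum-infected RBCs (2% hematocrit, 0.05% parasitemia final) with test compounds; endpoint luminescence.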
Cycloheximide cs: Cycloheximide Counterscreen for Small Molecule Inhibitors of Shiga Toxin; cell reporter, cycloheximide protein synthesis inhibition counterscreen; max response, %; hit rate 12% among 300,000; in the data active means max response mostly above about 13%, no sharp cut-off; inactive means mostly below about 14%; further: read at 38.3 µM for the half of the compounds with a filed dose; 0% is about no effect
Shiga inhibitor: A qHTS for Small Molecule Inhibitors of Shiga Toxin; Vero cells, Shiga toxin protein synthesis inhibition reporter; inhibition, % at 38.7 µM; hit rate 9.2% among 290,000; AID 2315, 2010; in the data active means inhibition mostly above about 28%, no sharp cut-off; inactive means mostly below about 43%; further: 0% is about no effect
Pf growth 48h: Primary qHTS for delayed death inhibitors of the malarial parasite plastid, 48 hour incubation | AID 504832, 2011 | hit rate 5.9% among 310,000 | Potency, µM (series often up to 28.7 µM), for the others: at the top dose activity change, negative = inhibition, hits mostly inhibitors | P. falciparum luciferase growth in erythrocytes, 48 h; further: potency means the concentration at half of the fitted maximal effect; on the % scale 0 is the no-effect control and ±100 the full control effect
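Luciferase-expressing parasites in RBCs, 2% Hct / 0.1% parasitemia final; RPMI 1640 + 0.5% Albumax; 37 C, 5% CO2, one generation; luminescence read-out, lower signal = inhibition.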
NS1 inh: qHTS Assay for Inhibitors of Influenza NS1 Protein Function | Potency, µM (top dose mostly 46.1 µM), for the others: at the top dose activity, positive = more growth | hit rate 0.4% among 270,000 | AID 2326, 2010; calls by dose curve; further: potency means the concentration at half of the fitted maximal effect; actives are rising curves; nearly all actives have a fitted effect of over 50% in size
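Growth recovery, yeast-based: influenza A NS1 expressed in S. cerevisiae causes slow growth, and suppressors are detected by OD600. The parent strain without NS1 is used as positive control.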
Sm TGR block: qHTS Assay for the Inhibitors of Schistosoma Mansoni Peroxiredoxins. Potency, µM (top dose mostly 114 µM), for the others: at the top dose activity change, negative = inhibition, hits mostly inhibitors. hit rate 3% among 360,000. AID 485364, 2010. purified TGR, DTNB reduction, TNB absorbance 405 nm. Schistosoma mansoni thioredoxin glutathione reductase (TGR), Q962Y6; further: potency means the concentration at half of the fitted maximal effect; on the % scale 0 is the no-effect control and ±100 the full control effect; nearly all actives have a fitted effect of over 60% in size
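Kinetic colorimetric format: TGR-catalysed, NADPH-driven DTNB reduction monitored via TNB absorbance. Enzyme dispensed at 20 nM; compound exposure 15 min at room temperature before reaction start.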
* marks the source's active call; other numbers are inactive results; ? = inconclusive; nt = no result given; [ ] = remark or other dose. Most compounds without a hit are left out; they make up all but 21% or so of the library. Unless noted, the call rests on the fitted dose curve; in most records, active means well fitted curve in the direction sought with a large enough effect; inconclusive means small, poorly fitted or top-dose-only effect, or another doubt; inactive means no such curve, though single readings can be large; an effect the other way counts as inactive or inconclusive.

SMILES | Pf growth 96h | Cycloheximide cs | Shiga inhibitor | Pf growth 48h | NS1 inh | Sm TGR block
FC(F)(F)c1ccccc1N/N=C/c1cccnc1 | ? | 22 | 27 | ? | -49% | -12%
COc1ccccc1N1CCN(/N=C\c2cccnc2)CC1 | ? | -3 | -1 | 17% | -7% | -4%
O=C(O)c1sc2cccc(Cl)c2c1Cl | 1.3µM* | 16* | 50 | ? | 1% | -5%
COc1ccc(NC(C)=O)cc1NC(=O)CN1CCN(C(=O)c2ccco2)CC1 | 20% | -3 | 10 | -4% | -5% | 4%
Cc1ccc(Nc2ncnc(N)n2)cc1 | -38% | 36* | 50* | 111% | 3% | 34%
COc1cccc(-c2ccc(SCC(=O)NC3CCCCC3)nn2)c1 | 2% | 20* | 14 | 2% | -3% | -4%
CCN(CC1CCCO1)C(=O)c1cc(COc2cc(C)c(Cl)c(C)c2)on1 (stereo not drawn) | 12µM* | 44* | 73* | 2% | -29% | -19%
CN1C[C@@H](NS(=O)(=O)N(C)C)C[C@@H]2c3cccc4c3c(cn4C)C[C@H]21 | 13µM* | nt | nt | -46% | nt | nt
O=C(Nc1cccc(Cl)c1)N(CCCN1CCOCC1)Cc1ccccc1F | 2.1µM* | 6 | -1 | -26% | -53% | 7%
COc1ccc(-c2noc(CSc3nnc(-c4ccncc4)n3-c3cccc(C)c3)n2)cc1OC | nt | nt | nt | nt | nt | 10%
CCN(c1ccccc1)S(=O)(=O)c1ccc(OC)c(NC(=O)C2=NN(c3ccccc3)C(=O)CC2)c1 | ? | nt | nt | 12µM* | nt | 6%
CC(=O)Nc1ccc(S(=O)(=O)N/N=C/c2cccnc2)cc1 | ? | -4 | -2 | 9% | 2% | 9%
Cc1ccc2c(c1)C(=O)C(=O)N2CC(=O)OC(C)C | 0.029µM* | 1 | -10 | 46% | -7% | 13%
Cc1ccccc1C(=O)NC1(C(F)(F)F)C(=O)Nc2c1c(=O)[nH]c(=O)n2-c1ccc(F)cc1 (stereo not drawn) | nt | nt | nt | nt | nt | 6%
Cn1cccc1/C=C1\CC(C(C)(C)C)C/C(=C\c2cccn2C)C1=O (stereo not drawn) | 62% | -2 | -5 | nt | 5% | -25%
CCC(=O)N1c2ccccc2CC1C(=O)NCCN1CCN(c2cccc(C)c2C)CC1 (stereo not drawn) | nt | nt | nt | nt | nt | -6%
CC(C)CC(=O)Nc1cccc(-c2nc3ccccc3o2)c1 | ? | 22* | 62* | 0% | -20% | 2%
O=C(N/N=C/C(Br)=C/c1ccccc1)c1ccncc1 | 15µM* | 38* | 73* | 10µM* | -32% | -24%
O=C(NCCc1ccccc1)C1CCC(=O)N1C1CCCC1 (stereo not drawn) | 25% | 6 | 28 | 13% | -2% | 11%
c1ccc(Oc2nc(-c3cccnc3)nc3ccccc23)cc1 | ? | -1 | 7 | 10µM* | -34% | 7%
Cn1c(CSc2ccccc2)c(C#N)c2ccccc21 | 13% | 43* | 81* | 3% | -58% | 4%
COc1ccc(NC(=O)COC(=O)CCCC2=NS(=O)(=O)c3ccccc3N2)cc1Cl | ? | -2 | 21 | 8% | 3% | -2%
Cc1cccc(C)c1NC(=O)c1ccc(-c2ccc(Cl)cc2Cl)o1 | ? | 1 | -14 | ? | -7% | -12%
O=C(COc1ccccc1Cl)N1CCc2ccccc2C1 | 10% | 4 | nt | 0% | -28% | -5%
Cc1c(CCC(=O)NCCCn2ccnc2)c(=O)oc2c(C)c3oc4c(c3cc12)CCCC4 | ? | -1 | 4 | ? | 9% | -20%
SMILES | Pf growth 96h | Cycloheximide cs | Shiga inhibitor | Pf growth 48h | NS1 inh | Sm TGR block
C=CCNS(=O)(=O)c1ccc(OCC(=O)OCC)cc1 | 2.3µM* | -3 | -11 | 2% | 2% | 2%
CCO[C@@H]1OC(C(=O)N2CCN(Cc3ccccc3)CC2)=C[C@H](c2ccc(C(F)(F)F)cc2)[C@H]1CCCO | 15µM* | 6 | -16 | ? | -5% | ?
COc1ccc(NC(=S)NC(=O)c2cccnc2)cc1 | ? | 12 | 13 | 0% | -3% | 22µM*
O=CC(O)C(O)C(O)C(O)CO (stereo not drawn) | nt | -8 | 1 | nt | nt | nt
O=C(Nc1ccccc1)C1=C[C@H](c2ccc3c(c2)OCO3)C[C@H](OCc2ccc(CO)cc2)O1 | 38% | 73* | 104* | ? | 13% | -15%
CCOc1cc(/C=N/NC(=O)c2nnn(-c3nonc3N)c2C)ccc1OCc1cccc(F)c1 | 10% | 3 | -3 | -3% | 6% | 1%
COc1ccc(NC(=O)CN(C)CC(=O)N2CCCCCC2)cc1 | 67% | nt | nt | -23% | nt | -16%
c1ccc(-c2csc(N3CCOCC3)n2)cc1 | nt | 30* | 111* | 71% | -73% | -10%
COc1ccccc1C(=O)NNC(=S)Nc1ccccc1 | -8% | 17 | 28 | -2% | -2% | 5%
COc1ccc(/C=N/NC(=O)C(Cc2c[nH]c3ccccc23)NC(=O)OCC(C)C)cc1[N+](=O)[O-] (stereo not drawn) | 24% | -3 | -9 | 7% | 18% | -6%
COc1ccc(-c2c([C@H]3[C@@H]4C=CCC[C@@]4(C)C(=O)N3Cc3ccccc3)ccc3ccccc23)cc1OC | 5.2µM* | -2 | -8 | 5.2µM* | 2% | -24%
COc1ccc(CCN2CCCn3c2nc2c3c(=O)n(Cc3ccccc3F)c(=O)n2C)cc1OC | 2.9µM* | 0 | -10 | 2.3µM* | -7% | ?
Brc1ccc(-c2csc(-c3c[nH]c4ccccc34)n2)cc1 | 313% | 34* | 86* | 110% | -16% | 11%
Cc1cc(O)c(-c2cc(C(=O)Nc3cccnc3)[nH]n2)cc1C | 2.1µM* | 43* | 52* | 2.6µM* | -2% | 5%
COc1ccc(OCCOc2ccc(S(=O)(=O)N3CCCC3)cc2C(N)=O)cc1 | 3.7µM* | nt | nt | -8% | nt | 6%
Cc1ccc(N2C(=O)C3C4CCC(O4)C3C2=O)c(OC(F)F)c1 (stereo not drawn) | -2% | nt | nt | 12% | nt | 10%
CN(CC(=O)Nc1ccc(Cl)c(C(F)(F)F)c1)C(=O)C1(c2ccccc2)CC1 | ? | nt | nt | ? | nt | -1%

Screens: PubChem BioAssay, National Center for Advancing Translational Sciences (NCATS)
